# PubChem BioAssay
# Values without a mark were called inactive. Calls of active or inactive are those of the source.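 How the source made its calls: active means compounds that lower survival of DLD-1 colon cancer cells in the luminescence readout, no cutoff given; inactive means the rest.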
# Assay: NPC library primary testing for decreased DLD-1 cell viability via CellTiter-Glo (AID 1117346)
# Details: DLD-1 viability, CellTiter-Glo luminescence; at 20 µM (top of the series)
row,SMILES,viability decrease (inhibition)
1,CC(=O)N(CC(=O)N(C)C)c1ccccc1,-21.1%
2,CC(=O)CC/C=C(\C)CC/C=C(\C)CC/C=C(\C)CCC=C(C)C,0.15%
3,OCC=Cc1ccccc1,-7.9%
4,NC(=O)C(=O)N/N=C/c1ccc([N+](=O)[O-])o1,23.6%
5,CCOC(CN1CCN(CC(C)C(=O)c2ccccc2)CC1)c1ccccc1 (centres undefined),-4.9%
6,Nc1nnnn1-c1ccccc1,-1.05%
7,NC(N)=NN=C(/C=C/c1ccc([N+](=O)[O-])o1)/C=C/c1ccc([N+](=O)[O-])o1,96% (active)
8,Nc1ccc(C(=O)Nc2ccccc2N)cc1,29.3%
9,CN1N=C(C(N)=O)CCC1=O,10.1%
10,C=CCNc1nc(NCC=C)nc(N2CCN(C(c3ccc(F)cc3)c3ccc(F)cc3)CC2)n1,49.4%
11,Nc1ccc(S(=O)(=O)Nc2ccccc2)cc1,0.95%
12,CN(C)CCN(Cc1ccsc1)c1ccccn1,-3.9%
13,NCc1ccccc1Sc1ccccc1CO,-10.7%
14,CCCCCCCCCCCCCCCC[N+](C)(C)CC,101% (active)
15,COc1cc(NS(=O)(=O)c2ccc(N)cc2)nc(C)n1,6.1%
16,C=Cc1c(C)c2cc3nc(cc4[nH]c(cc5nc(cc1[nH]2)C(C)=C5CCC(=O)O)c(CCC(=O)OC)c4C)[C@@]1(C)C3=CC=C(C(=O)OC)[C@@H]1C(=O)OC,99.9% (active)
17,N[C@H]1CN(c2c(F)cc3c(=O)c(C(=O)O)cn(C4C[C@@H]4F)c3c2Cl)CC12CC2 (some centres undefined),-9.6%
18,NC(=O)NC1N=C([O][Al])NC1=O (centres undefined),-4.5%
19,Cc1cccc(C)c1NC(=O)CN1CCCC1,2.4%
20,CC(=O)Nc1ccc(/C=N/NC(N)=S)cc1,-1.8%

row,SMILES,viability decrease (inhibition)
1,NCCNc1cccc2ccccc12,7.9%
2,O=c1[nH]c(=O)n([C@H]2O[C@H](CO)[C@@H](O)[C@@H]2O)cc1/C=C\Br,2.6%
3,O=C1NC(c2ccccc2)(c2ccccc2)C(=O)N1COP(=O)(O)O,-11%
4,CCN(CC)CCSC(=O)C(c1ccccc1)c1ccccc1,1.5%
5,O=C(O)Cc1csc(-c2ccc(Cl)cc2)n1,-11%
6,COc1cc2nc(Cl)nc(N)c2cc1OC,21.8%
7,NC(=S)N=Nc1ccc(NN=C(N)N)cc1,72.1% (active)
8,C[C@@H](O)[C@H](N)C(=O)O,12.6%
9,Cc1cnc(NS(=O)(=O)c2ccc(N)cc2)nc1,6.6%
10,CCCCCOc1ccc(C2SC(=O)NC2=O)cc1OCC (centres undefined),11.8%
11,FC1(F)C(F)(F)C(F)(F)C2(F)C(F)(F)C(F)(F)C(F)(F)C(F)(F)C2(F)C1(F)F (centres undefined),-11.3%
12,CCCCC[C@H](O)C=C[C@H]1[C@H](O)CC(=O)[C@H]1CC=CCCCC(=O)O,-48.6%
13,Cc1cc(N)c2cc(NC(=O)Nc3ccc4nc(C)cc(N)c4c3)ccc2n1,94.2% (active)
14,CCCCC(O)/C=C(C)/C=C/C=C/C(=O)N1CCCC1=O (centres undefined),-19.2%
15,CC(C)(C)c1nnc(NS(=O)(=O)c2ccc(N)cc2)s1,-5.4%
16,CC1(C)OC[C@@H](COC(=O)CCc2ccc(OC[C@@H](O)CNCCNC(=O)N3CCOCC3)cc2)O1,44%
17,CC(CCc1ccc2c(c1)OCO2)NN (centres undefined),17.7%
18,CCCOc1ccc2c(c1)CC[C@@H]1[C@@H]2CC[C@]2(C)C(OC)CC[C@@H]12 (some centres undefined),40.8%
19,CC/C=C(\C(=O)N[C@@H]1C(=O)N2C(C(=O)OCOC(=O)C(C)(C)C)=C(COC(N)=O)CS[C@H]12)c1csc(N)n1,-17.7%
